Laboratory results from PubChem BioAssay (NCI).
The panel holds about 79,000 compounds, 15% with a hit somewhere; the sample as a whole holds those more often. Rule as the data show it: active = growth inhibition above about 70%; inactive = the rest.

Key:
[1] = NCI Yeast Anticancer Drug Screen. Data for the rad50 strain (AID 155);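 also: 0% = growth of vehicle-only cultures of the same strain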; details: S. cerevisiae rad50 strain growth inhibition, hits give high values; at 50.0 µM unless noted
How it was run: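 Readout: growth inhibition relative to vehicle-treated cultures. Compound exposure was carried out in a genetically defined yeast strain deficient in DNA damage repair.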

[2] = NCI Yeast Anticancer Drug Screen. Data for the mec2-1 strain (AID 157); details: S. cerevisiae mec2-1 strain, hits give high values; at 50.0 µM unless noted
How it was run: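 Readout is yeast growth inhibition, normalised to vehicle-treated controls, in the mec2-1 strain exposed to compound.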

[3] = NCI Yeast Anticancer Drug Screen. Data for the sgs1 mgt1 strain (AID 161);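 also: 0% = growth of cultures given vehicle only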; details: S. cerevisiae sgs1 mgt1 strain, hits give high values; at 50.0 µM unless noted
How it was run: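 Percent growth inhibition was derived by comparing compound-exposed mutant yeast with vehicle-exposed cultures. The strain carries alterations in DNA damage repair.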

[4] = NCI Yeast Anticancer Drug Screen. Data for the cln2 rad14 strain (AID 165);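 also: 0% = growth equal to vehicle treated cultures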; details: S. cerevisiae cln2 rad14 strain, hits give high values; at 50.0 µM unless noted
How it was run: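 Relative to vehicle controls, growth inhibition of compound-treated cln2 rad14 yeast was recorded.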

[5] = NCI Yeast Anticancer Drug Screen. Data for the bub3 strain (AID 167); details: S. cerevisiae bub3 mutant strain, hits give high values; at 50.0 µM unless noted
How it was run: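 Readout: yeast growth inhibition, expressed relative to vehicle-only wells. The test organism is a mutant strain from a panel with lesions in DNA repair or checkpoint genes.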

[6] = NCI Yeast Anticancer Drug Screen. Data for the mlh1 rad18 strain (AID 175); details: S. cerevisiae mlh1 rad18 strain growth inhibition, hits give high values; at 50.0 µM unless noted
How it was run: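 Test agents were incubated with a yeast strain of defined genotype (DNA damage repair defect). Inhibition of growth was derived by comparison with vehicle-exposed cultures.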

Measured: growth inhibition

CCCc1[nH]n(-c2ccccc2)c(=O)c1N=Nc1cccc(C(F)(F)F)c1
inactive: [1] -10.7% | [2] -1.1% | [3] -7.3% | [4] -12.8% | [5] -5% | [6] -7.95%

COC(=O)Cc1cc(C)n(C)c(=O)c1CN1C(=O)c2ccccc2C1=O
inactive: [1] 10.6% | [2] -10.9% | [3] 5.4% | [4] 12.4% | [5] -11.2% | [6] 20.8%

CN(C)/C=N/NC(=O)/C(C#N)=C/N(C)C
inactive: [1] -26.1% | [2] 2.3% | [3] -8.15% | [4] -24.8% | [5] -45.1% | [6] -42.9%

CC(C)NC(=O)OCc1c(COC(=O)NC(C)C)c(-c2ccccc2)n(C)c1-c1ccccc1
inactive: [1] 12.6% | [2] 2.05% | [3] 6.05% | [4] -5.7% | [5] 1.85% | [6] 32.8%

O=C(CSc1n[nH]c(=S)c2nc[nH]c12)c1ccc(Br)cc1
inactive: [1] 11.7% | [2] -0.2% | [3] 21.6% | [4] 33.1% | [5] -0.4% | [6] -8.65%

CCCC(C)C(=O)OC(CC)CC (stereo not given)
inactive: [1] 31.4% | [2] 1.55% | [3] 13.1% | [4] -18.2% | [5] 5.65% | [6] 11.4%

N#CC(c1ccccc1)c1ccc2ccccc2n1 (stereo not given)
inactive: [1] 23.6% | [2] 7.4% | [3] 10.8% | [4] 2.6% | [5] 33.5% | [6] -0.9%

N#C/C(=C\C1CCCCC1Cl)C1CCC([N+](=O)[O-])CC1 (stereo not given)
inactive: [1] 12.6% | [2] 5.15% | [3] 17.2% | [4] -8.35% | [5] 32.8% | [6] 18.1%

CC(Cl)S(=O)(=O)c1ccccc1 (stereo not given)
inactive: [1] 7.45% | [2] -4.05% | [3] -17.9% | [4] -42.5% | [5] 8.35% | [6] -14.3%

O=C(CCC(=O)Nc1ccc(Cl)c(Cl)c1)Cc1nc2ccccc2o1
inactive: [1] -8.25% | [2] -24.4% | [3] -11.2% | [4] 18.6% | [5] -13.7% | [6] 1.1%

COc1ccc(C(=O)/C=C/N)c(OC)c1
inactive: [1] 17.3% | [2] -25.4% | [3] 5.45% | [4] 20% | [5] 9.35% | [6] 10.9%

CCOC(=O)C(CC/C=C\c1ccccc1)N1CCC[C@H]1C(=O)OC (stereo not given in full)
inactive: [1] -7.9% | [2] -5% | [3] -11.9% | [4] 9.55% | [5] 2.75% | [6] -13.3%

O=C(CN1CCCCCC1)Nc1ccc2c(c1)C(=O)c1ccc(NC(=O)CN3CCCCCC3)cc1C2=O
inactive: [1] -12.3% | [2] 37.8% | [3] 51.1% | [4] 38.6% | [5] 8.95% | [6] 36.4%

O=C(O)COc1ccc(C2CCc3ccccc32)cc1 (stereo not given)
inactive: [1] 19.7% | [2] 7.3% | [3] -3.85% | [4] 16% | [5] 8.25% | [6] 0.7%

COC(=O)C1(c2ccccc2)N=C(c2ccc(C)cc2)ON1c1ccccc1 (stereo not given)
inactive: [1] -5.95% | [2] 7.05% | [3] -7.85% | [4] 12.7% | [5] -1% | [6] 10.1%

CON(C)C(=O)CNC(=O)OCC1c2ccccc2-c2ccccc21
inactive: [1] 8% | [2] -6.05% | [3] 5.35% | [4] 2.15% | [5] -5% | [6] -29.3%

CCCCCCC1OCC(CC)([N+](=O)[O-])CO1 (stereo not given)
inactive: [1] -13.8% | [2] -9.6% | [3] 1.15% | [4] -39.8% | [5] -23.6% | [6] -12.9%

CCOC(=O)c1c2ccc(/C=C/C(=O)OC)ccc-2c(C(=O)OCC)c1N
inactive: [1] -23.8% | [2] -24.4% | [3] -23.4% | [4] -23.2% | [5] -37.6% | [6] -4.35%

Cc1cccc2oc3c(c(=O)c12)CC(O)C(C)(C)O3 (stereo not given)
inactive: [1] 15.6% | [2] -3.85% | [3] 20.7% | [4] -7.85% | [5] 5.65% | [6] -45%

COc1cc(/C=N/NC(=O)c2ccccc2NC(=O)c2ccccc2)ccc1O
inactive: [1] 2.05% | [2] -13% | [3] 20.1% | [4] -32.5% | [5] 37.7% | [6] 30.9%

C=C(C)C(=NC(C)(C)C)Nc1ccc(C(=O)OCC)cc1
inactive: [1] -8.3% | [2] -5.6% | [3] -11.8% | [4] -21.2% | [5] -24.1% | [6] -45.6%

N#Cc1[nH]c(=O)n(-c2ccccc2)c1N
inactive: [1] -40.2% | [2] -57.8% | [3] -60.2% | [4] -22.4% | [5] -17.2% | [6] -37%

O=C(O)c1ccc(NCC(O)COc2ccc([N+](=O)[O-])cc2)cc1 (stereo not given)
inactive: [1] -6.7% | [2] 4.85% | [3] -2.8% | [4] 5.4% | [5] -3.55% | [6] 0.25%

Oc1cccnc1Cl
inactive: [1] 12.9% | [2] -13.7% | [3] 17.4% | [4] 9.2% | [5] 13.7% | [6] 2.5%

Nc1ncnc2c1ncn2C1OC(CSCC(F)(F)F)C(O)C1O (stereo not given)
inactive: [1] -4.05% | [2] -11.8% | [3] -8.65% | [4] 26.6% | [5] -7.8% | [6] -11.4%

C=CCNC(=S)N/C=C(\C#N)C(N)=O
inactive: [1] -24.4% | [2] -40.3% | [3] -27.2% | [4] -7.15% | [5] -12.6% | [6] -41.5%

O=[N+]([O-])c1ccccc1S(=O)(=O)c1cccc2c1NCCC2
inactive: [1] 33.8% | [2] 12.3% | [3] 33.5% | [4] 31.4% | [5] 48% | [6] 46.9%

CSc1ncn(C)c1C(N)=O
inactive: [1] 0.1% | [2] 4.25% | [3] 1.5% | [4] -5.2% | [5] -3.25% | [6] 11.2%

CCc1ccc(-c2cc(-c3ccc(CC)cc3)cc(-c3ccc(CC)cc3)c2)cc1
inactive: [1] 20.1% | [2] -10.1% | [3] -18.9% | [4] 0.3% | [5] -4.7% | [6] 7.95%

CCOC(=O)CN(c1ccccc1)c1nc(=[N+](C)C)ss1
inactive: [1] 7.05% | [2] 0.65% | [3] 6.8% | [4] 2.55% | [5] 1.35% | [6] 22.9%

Cc1c2n(c(=O)[nH]c1=O)C1OC(CO)C(O2)C1N=[N+]=[N-] (stereo not given)
inactive: [1] -11.1% | [2] -17.6% | [3] -27.2% | [4] -7.55% | [5] -9.65% | [6] -34.6%

OC1COC(c2ccccc2)OC1 (stereo not given)
inactive: [1] -7.15% | [2] -2.1% | [3] 4.15% | [4] -5.85% | [5] -1.75% | [6] 24.6%

OC1CC2CCCCC2CC1(O)c1ccc(OCc2ccccc2)c(OCc2ccccc2)c1 (stereo not given)
inactive: [1] 16.6% | [2] -9.55% | [3] -19% | [4] 14.8% | [5] 3.4% | [6] -5.2%

CC(C)OC(=O)CC1NS(=O)(=O)c2ccccc21 (stereo not given)
inactive: [1] 3.9% | [2] 1% | [3] -9.7% | [4] 24.6% | [5] -16.6% | [6] 20.6%

CCCCCC#CC[C@@H](O)[C@@H](O)COCc1ccccc1
inactive: [1] 17.4% | [2] 8.6% | [3] 32.2% | [4] 29.2% | [5] -20.8% | [6] 9.9%

CCCCCc1cc[n+](CC(=O)c2ccc(F)cc2)cc1
inactive: [1] -6.55% | [2] 13.6% | [3] 23.1% | [4] -35.6% | [5] 45.6% | [6] 13.5%

NC(=O)c1ccccc1OC(=O)Nc1ccc(F)c([N+](=O)[O-])c1
inactive: [1] 3.75% | [2] 26.6% | [3] 12.4% | [4] -1.95% | [5] 20.7% | [6] 12.1%

CSc1nc(N)cc(=O)n1C
inactive: [1] -16.1% | [2] -11.2% | [3] -23.9% | [4] -53.1% | [5] -9.05% | [6] 14.2%

CNC(=S)C#N
inactive: [1] -21.8% | [2] -14.4% | [3] -15.3% | [4] 11.9% | [5] -13% | [6] 0.1%

CN1CC2=C(NC(=S)NC2c2ccc(Cl)cc2)/C(=C/c2ccc(Cl)cc2)C1 (stereo not given)
inactive: [1] -7.95% | [2] 4.45% | [3] 7.45% | [4] 14.4% | [5] 29.2% | [6] 4.15%
